{"source": "ChEMBL document CHEMBL3988442", "about": "“University of Dundee, Small-Polar-MMV Screening Library” (2021)", "data": [{"biological_target": "T1, Aspartate--tRNA(Asp/Asn) ligase (Mycobacterium tuberculosis (strain ATCC 25618 / H37Rv)) (UniProt P9WFW3)", "T1 sequence (whole entry)": "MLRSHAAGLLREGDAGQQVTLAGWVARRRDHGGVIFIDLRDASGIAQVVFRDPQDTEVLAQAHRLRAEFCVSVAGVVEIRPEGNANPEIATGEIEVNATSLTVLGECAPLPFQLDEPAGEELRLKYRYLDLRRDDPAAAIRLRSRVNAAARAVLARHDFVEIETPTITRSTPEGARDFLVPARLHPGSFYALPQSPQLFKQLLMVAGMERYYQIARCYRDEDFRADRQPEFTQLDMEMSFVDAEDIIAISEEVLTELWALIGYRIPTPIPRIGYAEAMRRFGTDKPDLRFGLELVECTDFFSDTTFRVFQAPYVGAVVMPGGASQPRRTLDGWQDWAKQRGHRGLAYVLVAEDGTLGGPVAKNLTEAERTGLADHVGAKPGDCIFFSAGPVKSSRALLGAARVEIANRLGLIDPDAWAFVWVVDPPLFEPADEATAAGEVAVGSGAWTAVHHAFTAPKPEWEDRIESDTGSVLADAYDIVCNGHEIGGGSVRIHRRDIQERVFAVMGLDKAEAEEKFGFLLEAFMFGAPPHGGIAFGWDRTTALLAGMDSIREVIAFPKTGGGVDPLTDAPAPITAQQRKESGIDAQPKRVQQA", "test": "Assay for Asp RNA synthetase-1 from Mycobacterium tuberculosis", "type": "functional", "parameters": "scale not given: direction of the effect not stated beside the values", "details": "30 µM", "units": {"Percent Effect": "%"}, "values": [{"smiles": "O=C(c1cccc2[nH]ncc12)N1CCCC1c1noc(C2CC2)n1", "note": "(stereo not given)", "Percent Effect": -4.54}, {"smiles": "Cc1cc(-c2nn(C)c(Cl)c2CN2CCOCC(O)C2)no1", "note": "(stereo not given)", "Percent Effect": -2.42}, {"smiles": "CN(C)CCN(C)C(=O)c1cnc2c(c1)nc(-c1ccccc1Cl)n2C", "Percent Effect": 7.01}, {"smiles": "CCCn1[nH]cc/c1=N\\C(=O)CN1CCOC(Cn2cc(C)cn2)C1", "note": "(stereo not given)", "Percent Effect": -3.84}, {"smiles": "O=C(Nc1cn[nH]c1)c1ccc(O)nc1", "Percent Effect": -1.37}, {"smiles": "Cc1ccc(C(=O)N2CCC3(CC2)COC(COc2ccccn2)C3)o1", "note": "(stereo not given)", "Percent Effect": 4.9}, {"smiles": "O=C(c1csc(-c2cccs2)n1)N1CCCC1Cn1cccn1", "note": "(stereo not given)", "Percent Effect": 3.15}, {"smiles": "Cc1ccc(C(=O)Nc2cn[nH]c2)cn1", "Percent Effect": 1.01}, {"smiles": "CC(C)Cc1cc(C(=O)NCCc2ccc(S(C)(=O)=O)cc2)[nH]n1", "Percent Effect": 3.53}, {"smiles": "Cn1nc(CNC(=O)c2nc3ccccc3s2)c2c1CCOC2", "Percent Effect": -0.335}, {"smiles": "Cc1nnc2n1CCN(CCS(=O)(=O)c1ccccc1)C2", "Percent Effect": -4.37}, {"smiles": "CCc1nccn1C1CCCN(C(=O)CCc2nccs2)C1", "note": "(stereo not given)", "Percent Effect": 2.69}, {"smiles": "c1ncn(CC2CN(Cc3csc(C4CCCC4)n3)CCO2)n1", "note": "(stereo not given)", "Percent Effect": -2.81}, {"smiles": "COc1ccc(NC(C)=O)c(N2CCN(C(C)=O)CC2)n1", "Percent Effect": 2.32}, {"smiles": "CC(C)(C)c1ncc2c(n1)CN(C(=O)c1ccncc1)C2", "Percent Effect": 2.51}, {"smiles": "Cc1cc(C2CCCN2CCCc2nc3ccccc3o2)on1", "note": "(stereo not given)", "Percent Effect": -0.533}, {"smiles": "CS(=O)(=O)N1CCCCCC1C1CCN(c2ncccn2)CC1", "note": "(stereo not given)", "Percent Effect": -3.75}, {"smiles": "O=C(c1ccco1)N1CCOCC2(CCN(C3CCOCC3)C2)C1", "note": "(stereo not given)", "Percent Effect": 8.62}, {"smiles": "O=C(c1cccs1)N1CC[C@H](O)[C@@H]1Cc1ccccc1", "Percent Effect": 0.296}, {"smiles": "Cc1cc(C(=O)NCC(C)N2CCc3ccccc32)no1", "note": "(stereo not given)", "Percent Effect": -0.278}]}, {"biological_target": "Shiga toxin 2 (Escherichia coli O157:H7) (UniProt P09385+P09386)", "test": "E. coli 0.157:H7 Shiga Toxin SOP - stx2 screening assay", "type": "functional", "parameters": "scale not given: direction of the effect not stated beside the values", "details": "30 µM", "units": {"Percent Effect": "%"}, "values": [{"smiles": "Cc1ccc(C(=O)NCCNc2ncccc2C#N)c(=O)[nH]1", "Percent Effect": -19.7}, {"smiles": "Cc1ccc(CC(=O)N2CCCCC2c2nc(C)cs2)cn1", "note": "(stereo not given)", "Percent Effect": 1.25}, {"smiles": "COCCNC(=O)c1cc(S(=O)(=O)N2CCCCC2)cs1", "Percent Effect": -0.342}, {"smiles": "OC(CN1CCN(c2ncccn2)CC1)c1cccc(F)c1", "note": "(stereo not given)", "Percent Effect": -4.85}, {"smiles": "Cc1ccc(CC(=O)N2CCCC(c3nc(C)cs3)C2)cn1", "note": "(stereo not given)", "Percent Effect": 7.66}, {"smiles": "CCC(CC)c1cc(CNC(=O)N2CCCC(N(C)C)C2)on1", "note": "(stereo not given)", "Percent Effect": 9.62}, {"smiles": "Cc1nc(C2CCCN2CC(=O)N2CCCc3ccccc32)no1", "note": "(stereo not given)", "Percent Effect": -12.2}, {"smiles": "Cc1ccc(CN2CCC[C@]3(C(=O)O)CN(c4ncccn4)C[C@@H]3C2)o1", "Percent Effect": -25.5}, {"smiles": "O=C(O)[C@@H]1CN(C(=O)c2ccc3[nH]nnc3c2)C[C@H]1c1cccc(F)c1", "Percent Effect": -15.6}, {"smiles": "Cc1ccccc1N1CC2(CCN(S(=O)(=O)c3cccs3)C2)CC1=O", "note": "(stereo not given)", "Percent Effect": -0.82}, {"smiles": "COc1ccc2cc(C(=O)N3CCCCC3CC(N)=O)[nH]c2c1", "note": "(stereo not given)", "Percent Effect": 4.87}, {"smiles": "Clc1snnc1CN1CCOC(CNc2cccnn2)C1", "note": "(stereo not given)", "Percent Effect": -5.91}, {"smiles": "O=C(NCCNc1ncccn1)N1CCN(Cc2cccnc2)CC1", "Percent Effect": -6.42}, {"smiles": "Cc1c(O)oc(-c2ccc(Br)cc2)nc1=O", "Percent Effect": -45.4}, {"smiles": "Cc1csc(C2CCCN(C(=O)c3ccc(=O)n(C)n3)C2)n1", "note": "(stereo not given)", "Percent Effect": -15.3}, {"smiles": "NC(=O)C1(c2cnccn2)CCCN1Cc1cc2ccccc2o1", "note": "(stereo not given)", "Percent Effect": 11.4}, {"smiles": "O=C(NCCNc1ncccn1)N1CCSCC1", "Percent Effect": 17.7}, {"smiles": "CS(=O)(=O)NCc1ncn2c1CN(C(=O)CC1CCCC1)CCC2", "Percent Effect": -6.05}, {"smiles": "O=C1CC[C@@H]2[C@@H](CCN2C(=O)c2ccsc2)N1CC1CC1", "Percent Effect": 1.28}, {"smiles": "CC(C)c1cc(NC(=O)c2ccc(C(=O)NC(C)(C)C)cc2)[nH]n1", "Percent Effect": -39.3}, {"smiles": "O=C(c1cccc2[nH]ncc12)N1CCCC1c1noc(C2CC2)n1", "note": "(stereo not given)", "Percent Effect": 0.232}, {"smiles": "Cc1cc(-c2nn(C)c(Cl)c2CN2CCOCC(O)C2)no1", "note": "(stereo not given)", "Percent Effect": 16.3}, {"smiles": "CN(C)CCN(C)C(=O)c1cnc2c(c1)nc(-c1ccccc1Cl)n2C", "Percent Effect": 9.89}, {"smiles": "CCCn1[nH]cc/c1=N\\C(=O)CN1CCOC(Cn2cc(C)cn2)C1", "note": "(stereo not given)", "Percent Effect": 8.34}, {"smiles": "O=C(Nc1cn[nH]c1)c1ccc(O)nc1", "Percent Effect": 30.3}, {"smiles": "Cc1ccc(C(=O)N2CCC3(CC2)COC(COc2ccccn2)C3)o1", "note": "(stereo not given)", "Percent Effect": 5.7}, {"smiles": "O=C(c1csc(-c2cccs2)n1)N1CCCC1Cn1cccn1", "note": "(stereo not given)", "Percent Effect": 37.2}, {"smiles": "Cc1ccc(C(=O)Nc2cn[nH]c2)cn1", "Percent Effect": 15.1}, {"smiles": "CC(C)Cc1cc(C(=O)NCCc2ccc(S(C)(=O)=O)cc2)[nH]n1", "Percent Effect": -19.9}, {"smiles": "Cn1nc(CNC(=O)c2nc3ccccc3s2)c2c1CCOC2", "Percent Effect": 1.68}, {"smiles": "Cc1nnc2n1CCN(CCS(=O)(=O)c1ccccc1)C2", "Percent Effect": -6.96}, {"smiles": "CCc1nccn1C1CCCN(C(=O)CCc2nccs2)C1", "note": "(stereo not given)", "Percent Effect": 16.2}, {"smiles": "c1ncn(CC2CN(Cc3csc(C4CCCC4)n3)CCO2)n1", "note": "(stereo not given)", "Percent Effect": 13.4}, {"smiles": "COc1ccc(NC(C)=O)c(N2CCN(C(C)=O)CC2)n1", "Percent Effect": -15.1}, {"smiles": "CC(C)(C)c1ncc2c(n1)CN(C(=O)c1ccncc1)C2", "Percent Effect": -10.4}]}]}
